Inconclusive results are not listed. The source made the active and inactive calls. Calls follow the shape of the dose curve; as a rule, active = well fitted cell-killing curve with a large enough effect; inconclusive = small, poorly fitted or top-dose-only effect, or effect the other way; inactive = flat fitted curve, though single readings scatter.
experiment: S16 Schwann cell viability assay (CellTiter-Glo assay) (AID 624031); settings: S16 rat Schwann cells viability, 24 h; series mostly up to 25.7 µM;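 also: cellular ATP luminescence as a viability measure; nearly all actives have a fitted effect of over 70% in size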
Text: Charcot-Marie-Tooth-Association [CMTA]
National Center for Advancing Translational Sciences [NCATS]
Charcot-Marie-Tooth (CMT) disease was first characterized by Jean-Martin Charcot and Pierre Marie in France and, independently, by Howard Henry Tooth in England in 1886. CMT is one of the most common inherited neurological diseases, affecting approximately 1 in 2,500 Americans. […] The most prevalent type of CMT is known as CMT1A and caused by a duplication of the PMP22 gene which leads to over-expression of this protein. PMP22 is a glycosylated intrinsic membrane protein accounting for 2-5% of the myelin protein content, and its over-expression results in demyelination and subsequently axonal loss.
A pair of cellular transcription-based assays was developed in the S16 rat Schwann cell lines (Hai, M., et al., 2002) stably transfected with orthogonal reporters - firefly luciferase (Fluc) and beta-lactamase (beta-Lac) - whose expression is driven by an intronic regulatory element of the PMP22 gene (Jones, E.A., et al., 2011) to recapitulate endogenous expression of PMP22. A comprehensive library of approved drugs, the NCGC Pharmaceutical Collection (Huang, R., et al., 2011), was screened in the cross-validating platform of the orthogonal reporter assays to identify drug modulators inhibitory towards PMP22 expression.
A set of counter-screens was devised to address non-specific activity of the library. An ATP-dependent CellTiter-Glo assay (developed by Promega Corp) was utilized to control cell viability. In addition, biochemical Fluc enzyme assay was performed to assess direct inhibition of the Fluc enzymatic activity.
Hai, M., Muja, N., DeVries, G.H., Quarles, R.H. and Patel, P.I. Comparative analysis of Schwann cell lines as model systems for myelin gene transcription studies. J Neurosci Res, 2002. 69(4): pp 497-508
Huang, R., Southall, N., Wang, Y., Yasgar A., Shinn P., Jadhav, A. , Nguyen, D.-T. and Austin, C.P., The NCGC pharmaceutical collection: a comprehensive resource of clinically approved drugs enabling repurposing and chemical genomics. Sci Transl Med, 2011. 3(80): p. 80ps16.
Native S16 cells were seeded in white solid-bottom 1536 well plates at between 500-750 cells/6uL in DMEM medium containing 10% FBS, w/o phenol red. After overnight incubation at 37 degree Celsius/5% C02, 23 nL of compounds or DMSO were delivered to each well using a pin tool, followed by 24h-incubation at 37 degree Celsius/5% C02. Then one volume of CellTiter-Glo assay reagent (Promega) was added to each well for cell viability measured by a ViewLux plate reader (PerkinElmer). The % activity was determined by normalizing to the average readings from wells containing no cells relative to DMSO-treated cells (0% Activity). The concentration-effect curves were then classified based on curve quality (r2), response magnitude and degree of measured activity.

Compound	outcome
CC[C@H](CO)NCCN[C@@H](CC)CO	inactive
CC(C)(C)NC(=O)[C@@H]1CC[C@@H]2[C@@H]3CC[C@@H]4NC(=O)C=C[C@@]4(C)[C@H]3CC[C@]21C	inactive
CC[C@H]1NC(=O)c2cc(S(N)(=O)=O)c(Cl)cc2N1	inactive
CCN[C@@H]1CN(CCCOC)S(=O)(=O)c2sc(S(N)(=O)=O)cc21	inactive
CC(=O)O[C@H]1C[C@@]2(C)[C@H](C[C@@H](O)[C@H]3[C@@]4(C)CC[C@@H](O)[C@@H](C)[C@H]4CC[C@@]32C)C1=C(CCC=C(C)C)C(=O)O	inactive
COc1ccc(-c2cc(=O)c3c(O)cc(O[C@H]4OC(COC5OC(C)C(O)C(O)[C@H]5O)C(O)C(O)C4O)cc3o2)cc1O (stereo not given in full)	inactive
CCC(C)(C)C(=O)O[C@@H]1C[C@H](C)C=C2C=C[C@H](C)[C@@H](CC[C@H]3C[C@@H](O)CC(=O)O3)[C@H]21	inactive
CCOC(=O)O[C@]1(C(=O)COC(=O)CC)CC[C@@H]2[C@@H]3CCC4=CC(=O)C=C[C@@]4(C)[C@H]3[C@H](O)C[C@]21C	inactive
C/C1=C2N=C(/C=C3N=C(/C(C)=C4\[N-]C(C)(C5N=C1C(C)(CCC(=O)NCC(C)OP(=O)([O-])O[C@H]1C(O)C(n6cnc7cc(C)c(C)cc76)O[C@@H]1CO)C5CC(N)=O)C(C)(CC(N)=O)C4CCC(N)=O)C(C)(CC(N)=O)C\3CCC(N)=O)C(C)(C)C/2CCC(N)=O.[CH2-]C1OC(n2cnc3c(N)ncnc32)C(O)C1O.[Co] (stereo not given in full)	inactive
COc1ccc([C@@H]2CC(=O)c3c(O)cc(O[C@H]4O[C@@H](CO[C@H]5O[C@@H](C)[C@@H](O)[C@@H](O)[C@@H]5O)[C@@H](O)[C@@H](O)[C@@H]4O)cc3O2)cc1O	inactive
OCC1OC([S-])[C@H](O)C(O)C1O.[Au+] (stereo not given in full)	inactive
CO[C@H]1[C@@H](OC(N)=O)[C@H](O)[C@@H](Oc2ccc3c(O)c(NC(=O)c4ccc(O)c(CC=C(C)C)c4)c(=O)oc3c2C)OC1(C)C	inactive
C#C[C@@]1(O)CC[C@@H]2[C@@H]3CCC4=C(CCC(=O)C4)[C@H]3CC[C@]21C	inactive
CC1(C)SC2C(N3C(=O)C(c4ccccc4)NC3(C)C)C(=O)N2C1C(=O)O (stereo not given)	inactive
COc1c(O[C@H]2O[C@@H](CO)[C@@H](O)[C@@H](O)[C@@H]2O)cc2c(c1OC)-c1ccc(SC)c(=O)cc1[C@H](NC(C)=O)CC2	inactive
CCC(C)C(=O)OC1CCC=C2C=CC(C)C(CCC3CC(O)CC(=O)O3)[C@@H]21 (stereo not given in full)	inactive
COc1ccc2cc(C(C)CO)ccc2c1 (stereo not given)	inactive
COC(=O)C1=C(C)NC(C)=C(C(=O)OC(C)C)[C@H]1c1cccc2nonc12	inactive
CCC(=O)O[C@@H]1[C@H](C)O[C@H](O[C@H]2[C@@H](N(C)C)[C@H](O)[C@@H](O[C@@H]3[C@@H](CC=O)C[C@@H](C)[C@@H](O)/C=C\C=C/C[C@@H](C)OC(=O)C[C@@H](OC(=O)CC)[C@H]3OC)O[C@H]2C)C[C@]1(C)O	inactive
NC[C@@H]1O[C@H](O[C@H]2[C@H](O)[C@H](O[C@@H]3O[C@H](CO)[C@@H](O)[C@H](N)[C@@H]3O)[C@@H](N)C[C@H]2N)[C@@H](O)[C@H](O)[C@@H]1O	inactive

Compound	outcome
CC[C@](C)(CN(C)C)OC(=O)c1ccccc1	inactive
C=CCOc1ccccc1OC[C@H](O)CNC(C)C	inactive
CC(=O)OCC(=O)[C@@]12OC(C)(C)O[C@@H]1C[C@H]1[C@H]3C[C@H](F)C4=CC(=O)C=C[C@@]4(C)[C@]3(F)[C@H](O)C[C@@]12C	inactive
C[C@]1(c2ccccc2)OC(C(=O)O)=CC1=O	inactive
Nc1nc(NC2CC2)c2ncn([C@H]3C=C[C@@H](CO)C3)c2n1	inactive
CCCC[C@H](CC)CN1CN(C[C@@H](CC)CCCC)CC(C)(N)C1	inactive
NCC1CCC(N)C(O[C@@H]2C(O)[C@H](O[C@H]3OC(CO)C(O)C(N)C3O)[C@@H](N)C[C@H]2N)O1 (stereo not given in full)	inactive
CO[C@]1(NC(=O)C2SC(=C(C(N)=O)C(=O)O)S2)C(=O)N2C(C(=O)O)=C(CSc3nnnn3C)CS[C@H]21 (stereo not given in full)	inactive
C=CCN1C(=CCO)[C@H]2C[C@H]3[C@@H]1CC[C@@]31c3ccccc3N3C=C4[C@@H]5N(/C=C/2[C@H]31)c1ccccc1[C@]51CC[C@H]2[C@H]1C[C@@H]4/C(=C/CO)N2CC=C	inactive
CN(C)CCn1nnnc1SCC1=C(C(=O)O)N2C(=O)[C@@H](NC(=O)Cc3csc(N)n3)[C@@H]2SC1	inactive
C[N+]12CCC(CC1)[C@@H](OC(=O)C(O)(c1ccccc1)c1ccccc1)C2	inactive
CCC(=O)OCC(=O)[C@@]1(OC(=O)CC)[C@H](C)C[C@@H]2[C@@H]3[C@H]([C@@H](O)C[C@@]21C)[C@]1(C)C=CC(=O)C=C1C[C@@H]3Cl	inactive
COC(=O)N/N=C/C1=C[N+](=O)c2ccccc2[N+]1=O	inactive
C[C@H](CCC(=O)O)[C@H]1CC[C@@H]2[C@@H]3[C@@H](O)C[C@H]4C[C@@H](O)CC[C@@]4(C)[C@H]3CC[C@@]21C	inactive
Nc1nc2ncc(CNc3ccc(C(=O)NC(CCC(=O)O)C(=O)O)cc3)nc2c(=O)[nH]1 (stereo not given)	inactive
COC1OC(CO)C(OC2OC(C(=O)O)C(OC3OC(COS(=O)(=O)O)C(OC4OC(C(=O)O)C(OC5OC(CO)C(OC6OC(C(=O)O)C(OC7OC(COS(=O)(=O)O)C(OC8OC(C(=O)O)=C[C@H](O)C8OS(=O)(=O)O)C(O)C7NC(C)=O)[C@@H](O)C6O)C(O)C5NC(C)=O)[C@@H](O)C4O)C(O)C3NC(C)=O)[C@@H](O)C2O)C(O)C1NC(C)=O (stereo not given in full)	inactive
C[C@@]12C=CC(=O)C=C1CCC1C3CC(O)[C@@](O)(C(=O)CO)[C@]3(C)CC(O)[C@]12F (stereo not given in full)	inactive
CO[C@H]1[C@H](O[C@H]2O[C@@H](C)[C@@H](O[C@@H]3C[C@](C)(O)[C@H](OC(=O)CC(C)C)[C@H](C)O3)[C@@H](N(C)C)[C@@H]2O)[C@@H](CC=O)C[C@@H](C)[C@@H](O)/C=C\C=C/C[C@@H](C)OC(=O)C[C@H]1OC(C)=O	inactive
C[C@@]12CC[C@H]3[C@@H](CCC4=CC(=O)CC[C@]43C)[C@H]1CC[C@H]2C(=O)CO	inactive
CS(=O)(=O)c1ccc([C@H](O)[C@H](CO)NC(=O)C(Cl)Cl)cc1	inactive
